The list is not random: actives were taken first. Their share in the collection is about 2.4%.
SENP7 block – SENP7 protease inhibitors, primary screen, biochemical, luminescence, uHTS; AID 434973, 2010; inhibition, % at 5 µM; recombinant SENP7, Z-RLRGG-aminoluciferin luminescence, 40 min; hit rate 1.5% among 330,000; Sentrin-specific protease 7 (Homo sapiens), Q9BQF6;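 active = inhibition above about 50% at the single test dose, limit read from the data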;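 also: plate controls were DMSO with enzyme for no effect and no enzyme buffer wells for full effect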
SENP6 block – SENP6 protease inhibitors, primary screen, biochemical, luminescence, uHTS; inhibition, % at 10 µM; Recombinant SENP6 catalytic domain, aminoluciferin luminescence; Sentrin-specific protease 6 (Homo sapiens), Q9GZR1; AID 2599, 2010; hit rate 1.8% among 330,000;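 active = inhibition above about 50% at the single tested dose, limit read from the data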;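 also: plate controls were DMSO wells with enzyme for no effect and DMSO wells lacking enzyme for full effect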
SENP8 block-1 – human SENP8 protease inhibitors, primary screen, biochemical, fluorescence, Nedd8 protein substrate, uHTS; Sentrin-specific protease 8 (Homo sapiens), Q96LD8; hit rate 0.64% among 360,000; inhibition, % at 20 µM; recombinant SENP8; in the data active = inhibition mostly above about 40%, no sharp cut-off; inactive = mostly below about 27%
Target sequence (Q96LD8 whole entry, looked up): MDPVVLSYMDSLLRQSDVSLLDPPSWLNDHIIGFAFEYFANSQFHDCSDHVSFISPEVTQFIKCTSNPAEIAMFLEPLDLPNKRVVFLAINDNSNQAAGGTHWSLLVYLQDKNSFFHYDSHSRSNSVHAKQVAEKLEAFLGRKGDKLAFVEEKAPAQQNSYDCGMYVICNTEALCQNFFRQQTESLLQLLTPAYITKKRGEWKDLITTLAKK
SENP8 block-2 – SENP8 protease inhibitors, primary screen, biochemical, luminescence; Sentrin-specific protease 8 (Homo sapiens), Q96LD8; purified SENP8, Z-RLRGG-aminoluciferin cleavage; inhibition, % at 10 µM; hit rate 1.2% among 330,000; AID 2540, 2010; in the data active = inhibition above about 50%
Platelet DG rel – inhibitors of platelet dense granule secretion, primary screen, cell-based, MLPCN, human platelets | human platelet-rich plasma, SFLLRN dense granule ATP release, luminescence | inhibition, %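 (compounds screened at 7.5 µM in platelet-rich plasma)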 | hit rate 0.22% among 300,000 | AID 1663, 2009;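 active = mean replicate score, as percent of positive control, at or above 50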
SENP8 confirm – SENP8 protease inhibitors, retest, confirmation, biochemical, luminescence, single concentration. shares compounds with SENP7 block. Recombinant SENP8, Z-RLRGG-aminoluciferin luminescence, 60 min. inhibition, % at 12.5 µM. hit rate 40% among 6,200. AID 488912, 2010;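 active = mean inhibition across replicates above about 50%, limit read from the data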
SENP6 confirm – SENP6 protease inhibitors, confirmation, biochemical, luminescence, single concentration; recombinant SENP6, Z-RLRGG-aminoluciferin luminescence; hit rate 58% among 6,200; AID 488915, 2010; inhibition, % at 12.5 µM; shares compounds with SENP7 block
SENP7 confirm – SENP7 protease inhibitors, retest, confirmation, biochemical, luminescence, single concentration | hit rate 69% among 6,200 | recombinant SENP7, Z-RLRGG-aminoluciferin luminescence, 40 min | inhibition, % at 12.5 µM | shares compounds with SENP7 block | AID 488917, 2010
Casp3 select – caspase-3 protease inhibitors, confirmation, selectivity assay for SENP inhibitor project, biochemical, single concentration; purified caspase-3, Z-DEVD-aminoluciferin luminescence, 60 min; hit rate 60% among 6,200; shares compounds with SENP7 block; inhibition, % at 12.5 µM; AID 488918, 2010;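 active = mean inhibition above about 50%, limit read from the data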;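 also: plate controls were enzyme with DMSO for no effect and wells without caspase-3 for full effect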
Target sequence (P42574 28-227 limits assumed): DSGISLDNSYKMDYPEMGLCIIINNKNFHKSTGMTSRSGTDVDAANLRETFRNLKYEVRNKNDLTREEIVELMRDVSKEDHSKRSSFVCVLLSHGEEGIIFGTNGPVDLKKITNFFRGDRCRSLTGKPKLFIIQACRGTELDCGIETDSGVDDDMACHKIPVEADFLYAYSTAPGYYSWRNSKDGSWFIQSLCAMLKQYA
Luc interf – counter-screen for SENP inhibitors: luminescence interference; shares compounds with SENP7 block; Pre-incubated SENP8/Z-RLRGG-aminoluciferin, luciferase luminescence interference; inhibition, % at 12.5 µM; hit rate 39% among 6,200;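 active = mean inhibition above about 50% when retested at one dose, limit read from the data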;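 also: plate controls were DMSO wells with completed reaction for no effect and substrate without enzyme for full effect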
The depositor's hits bear a star; i = inactive; / = no result shown.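 The calls were made as follows, unless noted: active = mean inhibition above about 50% in the one-dose retest (limit read from the data); inactive = the rest.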

SMILES | SENP7 block | SENP6 block | SENP8 block-1 | SENP8 block-2 | Platelet DG rel | SENP8 confirm | SENP6 confirm | SENP7 confirm | Casp3 select | Luc interf
COc1ccccc1N(CC(=O)NCC1CCCO1)C(=O)CNS(=O)(=O)c1ccc(Cl)cc1 (stereo not given) | -2 | -4 | 14 | -1 | -4 | / | / | / | / | /
COC(=O)c1sccc1NC(=O)Cc1ccc(OC)cc1 | 42 | 51* | 13 | 23 | -1 | 49 | 44 | 79* | 63* | 58*
Brc1ccc(-c2nc(-c3ccccn3)no2)o1 | 89* | 89* | 2 | 87* | -5 | 93* | 94* | 101* | 96* | 92*
COc1ccc(C(=O)N/C(=C\c2ccc(SC)cc2)C(=O)NCCCn2ccnc2)cc1OC | 9 | -22 | -94 | 2 | / | / | / | / | / | /
COc1ccc(NC(=O)O/N=C/c2c(C)nn(C(C)(C)C)c2C)cc1 | 1 | 2 | 9 | -3 | 7 | / | / | / | / | /
Cc1ccc2nc(-c3sc4nc(C)ccc4c3N)[nH]c2c1 | 7 | 56* | -253 | 24 | 0 | 50 | 43 | 30 | 12 | 24
Cc1cccc(CN2C[C@]34CC[C@@H](C[C@@H]3S2(=O)=O)O4)c1 | 1 | -1 | 7 | 4 | -3 | / | / | / | / | /
O=C(Nc1nc2ccccc2[nH]1)Nc1ccccc1F | 40 | 60* | 15 | 39 | 12 | 14 | 54* | 38 | 31 | 5
CCc1cccc(NC(=O)Nc2ccc3c(c2)OCO3)c1 | 8 | 9 | 5 | -6 | 0 | / | / | / | / | /
CCS(=O)(=O)N1CCN(c2ccc([N+](=O)[O-])c(NCc3ccccc3)c2)CC1 | 2 | -17 | 35 | 4 | 1 | / | / | / | / | /
O=C1c2ccccc2C(=O)C1(CO)c1ccccc1 | 15 | 56* | 18 | 31 | 1 | 38 | 50* | 82* | 77* | 48
N/C(=N\OC(=O)Cc1cccs1)c1ccc(Cl)cc1 | -1 | -2 | 0 | -9 | -15 | / | / | / | / | /
O=C(Nc1cccc([N+](=O)[O-])c1)c1[nH]ncc1Cl | 81* | 81* | 14 | 74* | 0 | 67* | 61* | 91* | 77* | 54*
Cc1ccc(N(CC(O)CN2CCCCC2)S(=O)(=O)c2ccc(C)cc2)cc1 (stereo not given) | 3 | -8 | 9 | -1 | -6 | / | / | / | / | /
COc1cccc(-c2nc(-c3ccccn3)no2)c1 | 97* | 97* | / | 92* | 26 | 95* | 98* | 103* | 98* | 96*
O=C(Nc1ccc2sccc2c1)c1ccc(Cl)s1 | 86* | 71* | -7 | 19 | 16 | -25 | -3 | 88* | 50* | 4
Nc1nc(N)c2[nH]c(-c3ccccc3)nc2n1 | 15 | 7 | -432 | 1 | 5 | / | / | / | / | /
Cc1cccc(S(=O)(=O)NC(=O)C2(C)CCN2C(=O)c2sccc2C)c1 (stereo not given) | / | / | 11 | / | / | / | / | / | / | /
Cc1ccc(NC(=O)c2ccccc2)cc1 | 50* | -5 | 14 | 12 | 7 | 42 | 42 | 78* | 72* | 54*
Cc1ccc(-c2nc3cc(NC(=O)C(C)C)ccc3o2)cc1 | 84* | 76* | -491 | 35 | -9 | 1 | 6 | 7 | 13 | 10

Source: PubChem (several laboratories)
